# SARS PLP yeast – SARS-CoV PLP inhibition in yeast | 330,000 tested, 0.19% active | S. cerevisiae expressing SARS-CoV PLpro, growth rescue | Potency, µM (titrated, usually from 32.9 µM), for the others: at the top dose activity, positive = growth rescue, most hits filed as activators; note: 0% is about no effect; nearly all actives have a fitted effect of over 55% in size
# NS1 function inh – influenza NS1 inhibition; AID 2326; 270,000 tested, 0.4% active; Potency, µM (top dose mostly 46.1 µM), for inactives: top-dose activity, positive = more growth; note: actives are rising curves; nearly all actives have a fitted effect of over 50% in size
#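 Recovery from NS1-induced slow growth read by OD600 in budding yeast switched to galactose assay medium (pH 6.0, -URA) at 1:100 dilution. Compound 23 nl per well; the matching strain lacking NS1 serves as control.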
# Pf growth 48h – inhibits P. falciparum growth in the first generation, 48 h; P. falciparum luciferase growth in erythrocytes, 48 h; Potency, µM (doses to about 28.7 µM), for inactives: top-dose activity change, negative = inhibition, hits mostly inhibitors; 310,000 tested, 5.9% active; AID 504832; active = well fitted inhibition curve with a large enough effect; inconclusive = small, poorly fitted or top-dose-only effect, or another doubt; inactive = no such curve, though single readings can be large or run the other way; note: % is set by controls: 0 for no effect and ±100 for the full control effect
#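 In quantitative HTS format, infected erythrocytes bearing luciferase-reporter parasites were treated for a single generation at 37 C. Luminescence after adding detection reagent served as the growth measure.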
# RE007 growth inh – less growth of the S. pombe RE007 Vpr strain; S. pombe RE007 Vpr strain, BacTiter-Glo ATP luminescence, 24 h; Potency, µM (doses to about 92.2 µM), inactives show at the highest dose activity change, negative = less growth, hits mostly inhibitors; AID 651644; 360,000 tested, 0.21% active; active = well fitted falling curve with a large enough effect; inconclusive = small, poorly fitted or top-dose-only effect; inactive = no such curve, though single readings can be large or run the other way; note: % is set by controls: 0 for no effect and ±100 for the full control effect; nearly all actives have a fitted effect of over 50% in size
#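 Fission yeast strain RE007, carrying one chromosomally integrated HIV-1 vpr copy, was seeded at OD 0.01 in PMG+AL medium with 23 nL pinned compound. After 24 h at 30 °C and 99% humidity, viability was read by BacTiter-Glo luminescence.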
# Pf growth 96h – P. falciparum growth inhibition at 96 hour, primary screen for plastid delayed-death inhibitors; P. falciparum luciferase reporter growth, 96 h; Potency, µM (top dose mostly 28.7 µM), for the others: at the top dose activity change, negative = inhibition, hits mostly inhibitors; 320,000 tested, 6.9% active; active = well fitted inhibition curve with a large enough effect; inconclusive = small, poorly fitted or top-dose-only effect, or another doubt; inactive = no such curve, though single readings can be large or run the other way; note: % is set by controls: 0 for no effect and ±100 for the full control effect
#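 Cell-based qHTS: luciferase-tagged P. falciparum in erythrocytes (2% hematocrit, 0.05% parasitemia final) incubated with compounds for 96 hours, 37 C, 5% CO2; luciferase detection reagent then added and luminescence measured.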
# Numbers without * were called inactive; ? = inconclusive; · = no result given; [ ] = dose if it differs, or a comment. In the library only some 9.5% were active in any assay of this set; here they are far more common. Unless noted, calls come from the whole dose curve. Potency is the fitted concentration of half-maximal effect.
SMILES,SARS PLP yeast,NS1 function inh,Pf growth 48h,RE007 growth inh,Pf growth 96h
Cc1cc(NC(=O)CCN2CCC(C)CC2)ccc1Br,2%,4%,7%,-11%,?
COC(=O)[C@@]12C[C@@H](CC(=O)NCC3CCCCC3)C(=O)N(Cc3cccc4ccccc34)C1=CCC(C)(C)C2,·,·,·,5%,·
CCCOc1cc(NCc2ccccc2)c2ncn(C(C)C)c2c1,7%,·,8.3µM*,-10%,2.6µM*
CC(=O)NC(CC(=O)OC(C)C(=O)Nc1ncc(Cl)cc1Cl)c1ccccc1 (configuration not stated),-4%,-5%,82%,-10%,22%
Cc1ccc(CNC(=O)CCn2cc(-c3ccc(C)cc3)nc2CCN)cc1,-25%,·,12µM*,-1%,?
O=C(NCCNC(=O)Oc1cccc2ccccc12)Oc1cccc2ccccc12,·,·,·,-22%,·
COc1ccc(Cl)cc1NC(=O)c1nnn(CC(=O)Nc2ccc3c(c2)OCO3)c1N,-5%,-6%,29%,-12%,15µM*
COc1ccccc1Nc1nnc(SCC(=O)c2cc(C)n(CC3CCCO3)c2C)s1 (configuration not stated),3%,?,10µM*,-6%,4.7µM*
CC1=NN(C(N)=S)C(=O)C1N=Nc1ccc(Br)cc1 (configuration not stated),6%,-12%,9.3µM*,-21%,?
CCC(C)c1ccc(N(C(=O)c2ccco2)C(C(=O)NC2CCCC2)c2cccnc2)cc1 (configuration not stated),0%,-5%,1.9µM*,-1%,28%
COc1ccc(NC(=O)NCc2ccccc2F)cc1OC,-1%,1%,6%,13%,10µM*
COc1ccc(OC)c(NC(=O)Nc2nnc([C@@H]3O[C@H](CO)[C@@H](O)[C@H]3O)s2)c1,·,·,·,3%[18.4 µM],·
c1ccc(C(CN2CCCCC2)Oc2ccccn2)cc1 (configuration not stated),·,·,·,-8%,·
O=C(O)c1ccccc1NC(c1ccccc1)c1ccc(Cl)cc1 (configuration not stated),-2%,-3%,6%,-8%,-9%
COc1ccc2cc(/C(C)=N/NC(=O)c3cc(-c4cccnc4)nc4ccccc34)ccc2c1,-1%,22%,-1%,-9%,?
Cc1ccc(OCCN2CCC2(C)C(=O)Nc2ccc3c(c2)OCCO3)cc1 (configuration not stated),·,·,·,-7%[18.4 µM],·
CN1CC=C2C(C#N)=C(N)C(C#N)(C#N)C(CCc3ccccc3)C2C1 (configuration not stated),-7%,4%,-24%,6%,7.4µM*
c1ccc(-c2nc(N3CCCCCC3)c3ccccc3n2)nc1,-8%,-107%,0.83µM*,23%,·
COCCNC(=O)Cn1c(=O)n(CCC(=O)NCCc2ccccc2)c(=O)c2ccccc21,25%,0%,33%,2%,-3%
CCCNC(=O)NC(=O)CSc1nc2ccccc2c(=O)n1Cc1ccncc1,6%,-8%,?,11%,13µM*
COc1c(C)cc(S(=O)(=O)NCc2ccco2)c(C)c1C,0%,3%,?,4%,?
CCOc1ccc(S(=O)(=O)N2CCC(C(=O)NC3CC3)CC2)cc1Cl,0%,-1%,?,28%,-4%
O=C(NCCN1CCN(C(=O)c2cccc(OC(F)F)c2)CC1)c1cccc(OC(F)F)c1,4%,·,·,13%,·
CCCCC1CCC(C(=O)Nc2ccccc2N2CCOCC2)CC1 (configuration not stated),-2%,·,15µM*,-2%,?
Cc1ccc(NS(=O)(=O)c2cccc(C(=O)Nc3cccnc3)c2)c(C)c1,1%,·,·,-9%,·
SMILES,SARS PLP yeast,NS1 function inh,Pf growth 48h,RE007 growth inh,Pf growth 96h
CC(=O)c1cccc(OC(=O)c2ccc3c(=O)n4c(nc3c2)CCC4)c1,1%,·,41%,-6%,?
CC(C)=N/N=C(/c1ccc([N+](=O)[O-])cc1)C12CN3CN(CN(C3)C1)C2,-4%,·,0%,-4%,13µM*
O=C(NCc1ccco1)c1ccc(Cn2c(=O)c3ccccc3n(Cc3ccc(Cl)cc3)c2=O)cc1,-3%,3%,12µM*,14%,-30%
COc1ccc(C2C(C(=O)Nc3ccccc3)=C(C)Nc3nc(CCCO)nn32)cc1 (configuration not stated),0%,1%,-33%,-2%,13µM*
O=C(NCc1ccc(F)cc1Cl)C1CCN(S(=O)(=O)N2CCCCC2)CC1,-3%,6%,-18%,5%,3.3µM*
COC(=O)[C@@]1(Sc2ccc(C)cc2)CC(=O)N(C(=O)c2ccccc2)[C@@H]1c1ccccc1,·,·,·,15%,·
